# According to PubChem BioAssay (EPA / NIEHS):
# Inconclusive results are not listed. Activity calls are given as the source filed them. How the source made its calls: active means hit-call score of the fitted dose curve at least 0.9, where 1 is the maximum; inconclusive means response in the unintended direction; inactive means score below 0.9.
# Read-out: sulfotransferase (SULT2A), SULT2A1 (gene 6822)
# Test: CLD_SULT2A_48hr: CellzDirect (CLD) Gene Expression Assay for sulfotransferase (SULT2A) at 48 hours (AID 2283710);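 further: hits raise SULT2A1 transcript above the 0.2% DMSO vehicle baseline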
# Procedure: CLD_48hr is a cell-based, multiplexed-readout assay that uses hepatocyte, a human liver primary cell, with measurements taken at 48 hours after chemical dosing in a 96-well plate.CLD_SULT2A_48hr is one of 16 assay component(s) measured or calculated from the CLD_48hr assay. It is designed to make measurements of mRNA induction, a form of inducible reporter, as detected with chemiluminescence signals by Quantitative Nuclease Protection Assay (qNPA) technology.Data from the assay component CLD_SULT2A_48hr was analyzed at the endpoint, CLD_SULT2A_48hr, in the positive analysis fitting direction relative to DMSO as the negative control and baseline of activity. Using a type of inducible reporter, gain-of-signal activity can be used to understand changes in the reporter gene as they relate to the gene SULT2A1. Furthermore, this assay endpoint can be referred to as a primary readout. To generalize the intended target to other relatable targets, this assay endpoint is annotated to the transferase intended target family, where subfamily is sulfotransferase.
# Human hepatocyte cultures were treated daily for two consecutive days with fresh dosing solutions containing appropriate concentrations of the 320 ToxCast chemicals (chemical identities were blinded to CellzDirect and other ToxCast collaborators), vehicle control (0.2% DMSO), and positive control inducers as summarized in Table 1. Due to the large number of treatment groups and chemicals examined, the ToxCast chemicals were divided into two groups (spanning two independent cultures of hepatocytes from separate donor preparations (Hu778: ToxCast plates 1 and 2; Hu776: ToxCast plates 3 and 4). Each preparation of human hepatocyte cultures was treated with respective vehicle control, medium only control, set of six positive controls/reference chemicals for the five hepatic receptor pathways, and a subset of eight of the ToxCast chemicals (indoxacarb, pyrithiobac-sodium, norflurazon, cyhalofop-butyl, methomyl, thiram, acetochlor, and propiconazole). These replicate data, coupled with internal replicates designed within the blinded ToxCast chemical library, provided additional data to evaluate interindividual differences between hepatocyte preparations and their potential impact on chemical profiles.Cell morphology and integrity were evaluated using phase-contrast microscopy as an indicator of hepatocyte cell health (Tyson & Green, 1987). Cultures for each treatment group (i.e., media, vehicle [0.2% DMSO], positive control inducers [multiple concentrations], and the ToxCast chemicals [multiple concentrations]) were observed and cell morphology was assessed relative to vehicle control cultures at each harvest time point (0, 6, 24, or 48 h). […] Images were evaluated at the conclusion of the study to assess changes in cell integrity and account for the effects of chemical exposure on uncharacteristic changes in concentration-dependent gene expression profiles. The results from these determinations of apparent cytotoxicity were annotated (yes/no) alongside the corresponding qNPA data for reference.At the conclusion of each treatment period, hepatocyte cultures (96-well) were washed with 1 volume of HBSS, lysed by addition of 25 ul ArrayPlate lysis buffer (HTG, Tucson, AZ), and 70 ul/well of Denaturation Oil, denatured by incubation at 95C for 10 min, and frozen at approximately -70C until analysis by nuclease protection assay (qNPA) (Roberts et al., 2007). For qNPA analysis, cell lysates were thawed at 50C for approximately 30 min, qNPA probes were added, and samples were incubated at 95C for 10 min to begin the detection process by denaturing the target RNA, dissociating the duplexes and secondary structure hybridization. At the conclusion of the hybridization period, S1 nuclease reagent was added to each sample to digest all nonprotected nucleotides at 50C for 60-90 min. […]
SMILES,outcome,AC50
CCCCN(CC)c1c([N+](=O)[O-])cc(C(F)(F)F)cc1[N+](=O)[O-],inactive,
CNc1cnn(-c2cccc(C(F)(F)F)c2)c(=O)c1Cl,inactive,
CCOP(=S)(OCC)SCCSCC,inactive,
Cc1nn(-c2cc(NS(C)(=O)=O)c(Cl)cc2Cl)c(=O)n1C(F)F,inactive,
CCCCOC(=O)c1ccccc1C(=O)O,inactive,
C#CCC1=C(C)C(OC(=O)C2C(C=C(C)C)C2(C)C)CC1=O (stereo not given),inactive,
CC(C)[C@H](C(=O)O[C@H](C#N)c1cccc(Oc2ccccc2)c1)c1ccc(Cl)cc1,inactive,
CCOP(=S)(OCC)Oc1ccc2c(C)c(Cl)c(=O)oc2c1,inactive,
COP(=O)(OC)SCn1c(=O)oc2cc(Cl)cnc21,inactive,
CN(C)NC(=O)CCC(=O)O,inactive,
CCOP(=O)(NC(C)C)Oc1ccc(SC)c(C)c1 (stereo not given),inactive,
N#CSCSC#N,inactive,
CCCSP(=O)(OCC)SCCC,inactive,
Nc1c(Cl)cc([N+](=O)[O-])cc1Cl,inactive,
O=[N+]([O-])c1cc(C(F)(F)F)c(Cl)c([N+](=O)[O-])c1Nc1ncc(C(F)(F)F)cc1Cl,inactive,
CC(COc1ccc(Oc2ccccc2)cc1)Oc1ccccn1 (stereo not given),inactive,
CC(C1CC1)C(O)(Cn1cncn1)c1ccc(Cl)cc1 (stereo not given),inactive,
CCc1cccc(C)c1N(C(=O)CCl)C(C)COC (stereo not given),inactive,
CC(C)=CC1C(C(=O)OCN2C(=O)C3=C(CCCC3)C2=O)C1(C)C (stereo not given),inactive,
CCc1cnc(C2=NC(C)(C(C)C)C(=O)N2)c(C(=O)O)c1 (stereo not given),inactive,

SMILES,outcome,AC50
CN(C)[C@@H]1C(=O)C(C(N)=O)=C(O)[C@@]2(O)C(=O)C3=C(O)c4c(O)cccc4[C@@](C)(O)[C@H]3[C@H](O)[C@@H]12,inactive,
C[Si](Cn1cncn1)(c1ccc(F)cc1)c1ccc(F)cc1,inactive,
CC[C@H](C)[C@H]1O[C@]2(C=C[C@@H]1C)C[C@@H]1C[C@@H](C/C=C(\C)[C@@H](O[C@H]3C[C@H](OC)[C@@H](O[C@H]4C[C@H](OC)[C@@H](NC)[C@H](C)O4)[C@H](C)O3)[C@@H](C)/C=C/C=C3\CO[C@@H]4[C@H](O)C(C)=C[C@@H](C(=O)O1)[C@]34O)O2,,2 µM (active)
Cc1ccn2nc(S(=O)(=O)Nc3c(F)cccc3F)nc2n1,inactive,
CC(C)N(C(=O)SCC(Cl)=C(Cl)Cl)C(C)C,inactive,
CCC(CC)Nc1c([N+](=O)[O-])cc(C)c(C)c1[N+](=O)[O-],inactive,
COc1ccc(C(=CC(=O)N2CCOCC2)c2ccc(Cl)cc2)cc1OC,inactive,
COP(=O)(NC(C)=O)SC (stereo not given),inactive,
CCOC(=O)CC(SP(=O)(OC)OC)C(=O)OCC (stereo not given),inactive,
CCOP(=O)(OCC)Oc1cc(C)nc(C(C)C)n1,,4.2 µM (active)
CNC(=O)ON=C(C)SC,inactive,
CCOP(=S)(OCC)Oc1cc(C)nc(C(C)C)n1,inactive,
CCNc1nc(Cl)nc(NC(C)(C)C#N)n1,inactive,
CON=C(C(=O)OC)c1ccccc1CON=C(C)c1cccc(C(F)(F)F)c1,inactive,
O=C(O)c1cc(Oc2ccc(C(F)(F)F)cc2Cl)ccc1[N+](=O)[O-],inactive,
COc1cc(OC)nc(Sc2cccc(Cl)c2C(=O)O)n1,inactive,
CCCCSP(=O)(SCCCC)SCCCC,,33.4 µM (active)
CCOP(=S)(OCC)Oc1ccc([N+](=O)[O-])cc1,,5.32 µM (active)
CCCSP(=O)(OCC)Oc1ccc(Br)cc1Cl (stereo not given),inactive,
CC(=NC#N)N(C)Cc1ccc(Cl)nc1,inactive,
